NPC1 prom act: activates the NPC1 promoter. AID 485313. 320,000 tested, 2.4% active. Huh7 NPC1 promoter luciferase reporter, 24 h. Potency, µM (highest dose often 9.22 µM), inactives show at the highest dose activation, actives largely listed as activators; further: % of control where 0% means no effect; nearly all actives have a fitted effect of over 60% in size
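Luminescence read-out of NPC1 promoter-driven luciferase in stably transfected Huh7 cells; compounds delivered in DMSO and left 24 h at 37C, 5% CO2, qHTS titration format.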
Rab9 prom act: Rab9 promoter activation | AID 485297 | Huh7 Rab9 promoter-luciferase reporter, luminescence, 24 h | Potency, µM (series often up to 9.22 µM), inactives show top-dose activation, negative = inhibition, most hits filed as activators | 320,000 tested, 2.8% active; further: % of control where 0% means no effect; nearly all actives have a fitted effect of over 60% in size
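Huh7 cells stably carrying Rab9 promoter–luciferase reporter, plated 1500 cells/well, compound added after 2 h and incubated 24 h at 37 °C; luciferase luminescence then read after 10 min with detection reagent.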
ELG1 genotoxic: genotoxicity induction in ELG1-luciferase HEK293T cells; HEK293T ELG1-luciferase reporter, luminescence, 16 h; AID 504466; Potency, µM (series often up to 46 µM), for inactives: top-dose activity change, positive = activation, actives largely listed as activators; 330,000 tested, 1.3% active; further: % of control where 0% means no effect; nearly all actives have a fitted effect of over 60% in size
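Step 1: seed 2,000 HEK293T ELG1-luciferase cells per well. Step 2: add compound or DMSO, incubate 16 hr at 37 °C. Step 3: ONE-Glo, 30 min at room temperature, read luminescence.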
SMN2 splice enh: enhancers of SMN2 splice variant expression; HEK293 SMN2-luciferase splicing reporter, luminescence, 30-36 h; Potency, µM (highest dose often 46.1 µM), without a hit: at the top dose activity change, positive = activation, actives largely listed as activators; 210,000 tested, 2.8% active; further: % of control where 0% means no effect; nearly all actives have a fitted effect of over 55% in size
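qHTS luciferase splicing reporter: luminescence rises when SMN2 exon 7 is included in transfected HEK293 cells. Compound exposure lasted 30-36 h at 37C, with 4.5 mM final sodium butyrate as control, followed by a ONE-Glo read.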
FLuc counter: counter-screen for miR-21 project: firefly luciferase inhibitors or activators | AID 588342 | P08659 | Potency, µM (titrated, usually from 57.5 µM), for the others: at the highest dose activity change, negative = inhibition, actives largely listed as inhibitors | purified FLuc, Km substrates, luminescence inhibition | 360,000 tested, 6.9% active;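 further: plate controls were vehicle for no effect and reference inhibitor for full effect; nearly all actives have a fitted effect of over 55% in size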
Target sequence (P08659 whole entry, looked up): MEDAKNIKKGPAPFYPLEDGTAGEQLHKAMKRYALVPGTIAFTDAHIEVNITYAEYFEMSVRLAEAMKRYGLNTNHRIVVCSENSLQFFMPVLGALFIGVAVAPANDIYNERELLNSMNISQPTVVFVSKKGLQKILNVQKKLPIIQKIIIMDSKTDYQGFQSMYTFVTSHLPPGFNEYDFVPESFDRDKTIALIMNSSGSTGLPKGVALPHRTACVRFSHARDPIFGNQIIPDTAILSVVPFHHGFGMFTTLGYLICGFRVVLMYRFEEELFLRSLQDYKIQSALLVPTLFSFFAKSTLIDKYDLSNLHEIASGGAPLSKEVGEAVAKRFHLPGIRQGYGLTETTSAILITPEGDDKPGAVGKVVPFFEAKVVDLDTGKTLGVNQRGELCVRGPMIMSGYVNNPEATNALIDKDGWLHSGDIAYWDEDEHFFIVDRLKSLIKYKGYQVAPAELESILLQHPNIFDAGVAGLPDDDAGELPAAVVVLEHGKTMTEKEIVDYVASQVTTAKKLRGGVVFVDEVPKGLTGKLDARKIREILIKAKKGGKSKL
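Purified P. pyralis luciferase (10nM final) with 10uM D-luciferin and 10uM ATP (Km levels) in 50mM Tris acetate pH 7.5, 10mM Mg acetate, 0.01% Tween-20, 0.05% BSA; qHTS 6-point titration, ~60 µM downward; luminescence read.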
p53 reactivator: mutant p53 re-activation in reporter cells. H1299 p53-A138V BP100-luciferase reporter, luminescence, 24 h. Potency, µM (top dose mostly 92.2 µM), for the others: top-dose activity change, positive = activation, actives largely listed as activators. 320,000 tested, 0.063% active. AID 504706; further: % of control where 0% means no effect; nearly all actives have a fitted effect of over 45% in size
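p53-null H1299 cells stably carrying temperature-sensitive p53-A138V and a BP100-luciferase reporter were pinned with compounds (4-point, 1:5 series) and held 24 hrs at 37 deg C. Luminescence was read 10 min after detection reagent.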
Active calls of the source: *; ? = inconclusive; / = not tested or not shown; [ ] = remark or other dose. Only some compounds are listed: those with a hit (about 7.4% of all), similar ones and a draw of the others. The call rests on the fitted dose curve; in most records, active means well fitted curve in the direction sought with a large enough effect; inconclusive means small, poorly fitted or top-dose-only effect, or another doubt; inactive means no such curve, though single readings can be large; an effect the other way counts as inactive or inconclusive. Potency means the concentration at half of the fitted maximal effect.

SMILES | NPC1 prom act | Rab9 prom act | ELG1 genotoxic | SMN2 splice enh | FLuc counter | p53 reactivator
C/C(=N\Nc1ccc(Cl)c(C(=O)O)c1)c1cc2ccccc2o1 | 18% | ? | ? | 25% | 27µM* | 4%
CC(=O)c1cc(C#N)c(SCc2ccccc2C#N)nc1C | 0% | 3% | 0% | 13% | 15µM* | 4%
Cc1ccc2nc3c(c(Nc4ccc(C)c(C)c4)c2c1)CCC3 | / | / | / | -49% | -8% | /
CCOc1ccc2nc(NC(=O)c3ccc(OCC4CCCO4)cc3)sc2c1 (stereo not given) | 27% | 16% | -1% | ? | 2.7µM* | ?
Oc1c(N=Nc2ccccc2)sc2ccccc12 | ? | 3.2µM* | 2.3µM* | / | 0.38µM* | 11%
O=C(Cn1c(=O)n(-c2ccc(Cl)cc2)c(=O)c2sc3ccccc3c21)NC1CCCC1 | / | / | / | 0% | -1% | /
CN(C)S(=O)(=O)c1ccc(NC(=O)/C=C/c2ccccc2Cl)cc1 | 4% | 8% | 1% | 9% | 21µM* | -1%
O=C(O)CN(CCN(CC(=O)O)CC(=O)O)CC(=O)O.[Mn] | / | / | / | -14%[9.22 µM] | / | /
O=C(Nc1ccc(N2CCOCC2)cc1)c1cc2c(s1)CCCC2 | 10% | 2% | 11% | -12% | ? | 1%
CS(=O)(=O)N1CCC2(CCCN(c3ccncc3)C2)CC1 | / | / | / | -11% | / | /
O=c1oc2ccccc2cc1-c1nc(-c2cccc(Cl)c2)cs1 | / | / | / | / | 3% | /
COc1cc(/C=C2/C(=O)NN(c3cccc(F)c3)C2=O)ccc1OC(=O)c1ccco1 | 5% | 1% | 12% | -13% | 24µM* | 2%
Cc1cc(C)cc(C(=O)NC(CC(N)=O)c2ccc(N3CCCCCC3)c([N+](=O)[O-])c2)c1 (stereo not given) | -2% | -2% | 0% | / | 2% | 3%
C(=N\NC1=Nc2cccc3cccc1c23)/c1ccccc1 | 4µM* | 4.5µM* | ? | 4µM* | 1.7µM* | 50µM*
CN(C)c1ccc(CNc2ccccn2)cc1 | ? | ? | ? | / | 13µM* | 6%
CCOC(=O)c1csc(N)n1 | ? | 2.8µM* | ? | / | 0.85µM* | ?
Cc1cccc(C)c1NC(=O)c1c[nH]c2ccccc12 | ? | 22%[1.84 µM] | ? | / | 12µM* | ?
N#Cc1c(NC(=O)COC(=O)c2ccc(O)cc2O)sc2c1CCC2 | 0% | 4% | 1% | / | 1% | 2%
C/C(=N\Nc1ccc(Cl)c(C(=O)O)c1)c1ccccn1 | 16% | 9% | 10% | / | -18% | 11%
COc1ccc(-c2noc(N3CCN(c4ccc(Cl)cc4)CC3)n2)cc1OC | / | / | / | / | -2% | /
CC(C)(CO)NC(=O)CCCOc1ccc(Cl)cc1Cl | ? | ? | 11µM* | 10µM* | ? | 5%
NC1=Nc2cccc3cccc1c23 | 3% | -2% | -3% | 2% | -8% | -3%
Cc1ccc(C)c(OCc2cc(C(=O)N3CCOCC3)no2)c1 | 23% | ? | ? | / | 21µM* | ?
Cc1c(CCC(=O)O)c(=O)oc2cc(OCc3cccc(Cl)c3)ccc12 | 8% | 5% | 3% | / | ? | ?
CCN1C(=O)/C(=C/C2=Cc3ccccc3OC2C)SC1=S (stereo not given) | -2% | 7% | 0% | / | 13µM* | 2%
SMILES | NPC1 prom act | Rab9 prom act | ELG1 genotoxic | SMN2 splice enh | FLuc counter | p53 reactivator
Fc1cc(F)c2nc(Nc3nc4cc5c(cc4s3)OCO5)sc2c1 | ? | ? | ? | 18µM* | ? | ?
O=C(Nc1ccc2nc(SCC(=O)N3CCCC3)sc2c1)c1cccc(Br)c1 | / | / | / | / | -15% | /
Clc1ccc(OCc2nnc(-c3ccccc3Br)o2)c(Cl)c1 | 3.2µM* | 4µM* | ? | ? | 6µM* | ?
Cc1ccc(C)c(N2CCN(CCCNC(=O)c3cnn(-c4ccc(F)cc4)c3C3CCN(C(=O)OC(C)(C)C)CC3)CC2)c1 | / | / | / | / | 6% | /
FCCCOc1ccc(-c2ccnc(-c3ccccc3)n2)cc1 | 11% | 20% | -1% | -8% | 12µM* | 23%
COc1ccc(NC(=O)CN2C(=O)NC(C)(c3ccccc3)C2=O)cc1Cl (stereo not given) | -1% | -3% | 2% | / | 21µM* | -2%
CCCSc1ncc(Cl)c(C(=O)Nc2c(C(=O)Nc3ccc(OC)cc3)oc3ccccc23)n1 | / | / | / | 8% | 3% | /
CCOc1ccc(NC(=O)c2ccc(N3CC4CC(C3)c3cccc(=O)n3C4)c(N)c2)cc1 (stereo not given) | -4% | -8% | -1%[9.26 µM] | / | -12% | -13%
CCCCC(CC)CNC(=O)CCCn1c(=O)[nH]c2ccsc2c1=O (stereo not given) | / | / | / | 8% | -6% | /
COc1ccc(CCN2C(=NC(=O)CC(C)C)SC3CS(=O)(=O)CC32)cc1 (stereo not given) | -2% | 2% | -5% | 17% | 3% | -1%
COC(=O)c1ccccc1NC(=O)c1c(O)c2c([nH]c1=O)CCCC2 | 4% | 3% | 2% | 9% | 21µM* | 9%
c1ccc2c(-n3cccn3)cccc2c1 | ? | 24% | ? | -4% | 15µM* | 8%
O=C(O)c1cc(-c2ccc(O)cc2)nc2ccccc12 | 0% | -2% | 3% | -5% | ? | 0%
Cc1ccc2nc(N3CCOCC3)c(C=O)cc2c1 | 23% | 13% | ? | / | 21µM* | 12%
Cc1nc(C(=O)NCCCO)cc2c1[nH]c1ccccc12 | -1% | 5% | 10% | / | ? | 7%
COc1ccccc1NC(=O)Nc1ccc(CC#N)cc1 | ? | ? | ? | / | 21µM* | 6%
CCOc1ccc2oc(C(=O)NNC(=O)c3ccccc3O)c(C)c2c1 | 21% | 16% | ? | / | 11µM* | 15%
CSc1nc(-c2ccccc2)c(C#N)c(=O)[nH]1 | 0% | -3% | -2% | / | -1% | 2%
COC(=O)CCn1nnc(-c2ccc(C(C)C)cc2)n1 | -19% | -28% | -5% | -22% | 12µM* | -14%
Cc1ccc(NC(=O)c2c(NC(=O)c3ccc(F)cc3)sc3c2CCCC3)cc1C | / | / | / | 2% | ? | /
COc1ccc(C(=O)Oc2cccc(/C=N/NC(N)=S)c2)cc1 | 20% | 12% | 4% | ? | 12µM* | 7%
c1ccc(-c2ccccn2)nc1 | -3%[46.1 µM] | -4%[46.1 µM] | -1% | -9% | 3% | 5%
O=C1NC(=Nc2ccccc2)S/C1=C\c1cccn1-c1ccccc1 | -1% | 24% | ? | ? | 11µM* | 17%
CC(C)COC(=O)c1ccc2c(c1O)C(=O)c1ccccc1C2=O | 2µM* | 3.2µM* | 1.3µM* | ? | 1.3µM* | ?

Screening data as filed in PubChem.
